Results on 97 compounds are retold here after PubChem BioAssay AID1578 (Sanford-Burnham Center for Chemical Genomics, 2009).

The whole screen tested about 290,000 compounds, of which about 3,000 (1%) were called active. What follows is part of a selection rich in actives, with near analogues and random picks from the rest. A number with no mark means an inactive call. Cut-off read from the data, not from the text of the source: active = inhibition mostly above about 36% (no sharp cut-off); inactive = mostly below about 34%.

The nature of this assay: NOD1 signaling inhibitors, primary screen, cell-based, luminescence, uHTS (AID 1578).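 Note: HEK-293T reporter cells stimulated with the NOD1 agonist gamma-tri-DAP.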 The conditions noted are these: NOD1-driven NF-kB luciferase reporter cells, at 4 µM, stronger effect = higher value.
Turning to `CC(C)NC(=O)CCCc1c[nH]c2ccccc12`, the inhibition was -33%. Take `Cc1ccc(NC(=S)NCC(O)c2ccccc2)c(C)c1` (configuration not stated): the inhibition was -31%. Next, `Oc1ccccc1/C=N/Nc1cccc2cccnc12`: -47.2%; `Cc1ccc([N+](=O)[O-])cc1NC(=O)CN(C1CCCCC1)S(=O)(=O)c1ccc(Cl)cc1`: -5%. As to `O=S(=O)(N/N=C\c1ccc2c(c1)OCO2)c1ccc(F)cc1`, the inhibition is -7.6%. Regarding `Cc1[nH]c2ccccc2c1C(=O)/C=C\c1ccccc1Cl`, the inhibition was -16.5%. In the case of `O=C(COC(=O)c1ccco1)Nc1ccccc1[N+](=O)[O-]`, the inhibition is -4.7%. Regarding `O=C(NC(=S)Nc1nc(-c2cccc([N+](=O)[O-])c2)cs1)c1ccccc1Cl`, the inhibition is -36.4%. Next, `O=C(N/N=C/c1cccc(F)c1)c1ccc(Cl)cc1`: -50.5%; `CSc1ccc(/C=N/NC(=O)CNc2ccc3ccccc3c2)cc1`: -16.8%; `Cc1nnc(NC(=O)c2nc(S(=O)(=O)Cc3ccccc3C)ncc2Cl)s1`: 41.7%.

For `CCOc1ccc(C(=O)c2ccccc2C(=O)O)cc1OCC`, the inhibition is -35.3%. In the case of `COc1ccc(NC(=O)c2cc([N+](=O)[O-])ccc2N2CCCCC2)cc1` it was -27.2%; in that of `CC1CCC(C(=O)NC(C(=O)N2CCN(c3ccccn3)CC2)C(C)C)CC1` (configuration not stated), 68% (active); in that of `O=C(NCCc1ccccc1)c1cccc2c1C(=O)N(C1CCCCC1)C2`, -19.5%. Next, `COc1cccc(/C=N/Nc2ccc([N+](=O)[O-])cc2)c1O`: -2.8%. Next, `NC(=O)N/N=C/c1c(O)ccc2oc3c(c12)CCCC3`: -15.5%. With `O=C(NNS(=O)(=O)c1ccccc1)c1ccc(F)cc1`, the inhibition is -11.4%. For `Cc1ccc(S(=O)(=O)Nc2ccccc2N2CCOCC2)cc1`, the inhibition is -11.5%. As for `OC(CNCC1COc2ccccc2O1)COc1ccc(Cl)cc1` (configuration not stated), the inhibition is -12.2%. As for `CCOC(=O)N1CCN(Cc2cc(Cl)c3cccnc3c2O)CC1`, the inhibition was -1.5%. Turning to `COc1ccc(OCCC(=O)OCC(=O)NC(=O)NC(C)(C)C)cc1`, the inhibition is 7%. In the case of `CCOc1ccc(Nc2nc(NCC(=O)O)nc(N)c2[N+](=O)[O-])cc1` it was 0.9%; in that of `Cc1ccc(OCC(=O)NNC(=O)CSc2ncc(C#N)c(N)n2)cc1`, -22.7%; in that of `NNc1nc(C(F)(F)F)nc2ccccc12`, -7.9%. Turning to `COCCCNc1ncnc2c1[nH]c1ccccc12`, the inhibition is -16.9%. On to `CC1CC(=O)N(CC(=O)NCc2ccccc2)c2ccccc2S1(=O)=O` (configuration not stated), for which the inhibition was -32.8%. For the compound `CCOc1ccc2nc(SCC(=O)N3CCCCCC3)c(C#N)cc2c1`, the inhibition is -18.2%. In the case of `Cc1nc(N2CCN(C(=O)CCC(=O)O)CC2)c2c(C)c(C)sc2n1` it was -16.7%. Next, `Cc1cc(O)c(C(=O)/C=C/c2ccc(Cl)cc2)c(=O)o1`: 46.1% (active); `COc1ccc(NC(=O)c2ccccc2NC(=O)NC2CCCCC2)cc1`: -14.5%.

For `CCn1c(CC(=O)Nc2ccc(OC)cc2)nnc1SCC(=O)N1CCOCC1`, the inhibition was -21.2%. Regarding `CSC1=C(C#N)C(=O)NC(c2ccc(Cl)cc2)S1` (configuration not stated), the inhibition was 45% (active). In the case of `Nc1nnnn1/N=C/c1ccccc1` it was -4%. As for `Cc1ccc(N2CC(C(=O)NC3CC3)CC2=O)cc1` (configuration not stated), the inhibition was 17.9%. Next, `c1ccc2c(CCNc3ncnc4nc[nH]c34)cccc2c1`: 62% (active); `CCOc1ccc(OCC)c(S(=O)(=O)NCc2cccnc2)c1`: -17.5%; `CC(=O)C1=C(C)NC(C)=C(C(C)=O)C1c1ccccc1`: -20.8%. Turning to `CCCCNC(=S)Nc1ccc(Cl)cc1`, the inhibition is 0.1%. Regarding `CCOC(=O)c1sc(N(Cc2ccccc2)C(=O)COC(=O)c2ccc(O)cc2)nc1C`, the inhibition was 62.2%.

`O=C(c1ccc(Br)cc1)N(c1ccccn1)C1CCCCC1`: the inhibition was -12.8%. As for `O=C(O)c1cc(-c2ccco2)nc2ccccc12`, the inhibition was -13.5%.

On to `COc1ccc(-c2oc(NC(C)=O)c(C#N)c2-c2ccc(OC)cc2)cc1`, for which the inhibition is 11.7%. In the case of `Cn1c(N2CCC(C(N)=O)CC2)nc2c1c(=O)n(Cc1ccc(Cl)cc1)c(=O)n2C` it was -1.5%; in that of `COc1cc(NC(=O)CN2C(=O)CN(C)C2=O)c(C)cc1[N+](=O)[O-]`, -27.7%.

`CN1C(=O)SC(Nc2cccc3ccccc23)C1=O` (configuration not stated): the inhibition is -30.3%.

Regarding `COc1cc(/C=N/O)cc(Br)c1OS(=O)(=O)c1ccc(C)cc1`, the inhibition is 78% (active). In the case of `Cc1ccc(S(=O)(=O)NCCNC(=O)c2ccccc2)cc1` it was -16.6%. Next, `CC(C)(C)c1ccc(-c2cc(-c3ccccc3O)[nH]n2)cc1`: 25.5%; `O=C(CSCc1ccccc1)NNc1c(F)c(F)cc(F)c1F`: 34.4% (active); `O=C1CCC(C(=O)Nc2cccc3ccccc23)N1` (configuration not stated): 8.1%. In the case of `CCOC(=O)CCNC(=O)N1CCCC(Cc2ccccc2)(C(=O)OCC)C1` (configuration not stated) it was -26.2%; in that of `O=C(O)CC(NC(=O)C1CCCCC1)c1ccc(OC2CCCC2)cc1` (configuration not stated), 65.3% (active).

For `CC(C)(C)NC(=S)NCc1cccnc1`, the inhibition is 5.8%. `Cc1ccc(N(C(C)C(=O)Nc2cccc(N(C)S(C)(=O)=O)c2)S(C)(=O)=O)cc1` (configuration not stated): the inhibition was -21.2%.

Take `Cc1nc(-c2cccc(NC(=O)c3ccco3)c2)cs1`: the inhibition is -30.5%. In the case of `O=C1C=C(NCc2ccccc2)c2ccccc2C1=O` it was 78.8% (active); in that of `O=[N+]([O-])c1cccc(Nc2nc(Cl)nc(Cl)n2)c1`, 14.4%; in that of `CC(C)C(=O)Nc1cccc(C(=O)Nc2ccccc2C(=O)O)c1`, -0.4%. Regarding `COC(=O)[C@@H](NC(=O)NCc1cccs1)C(C)C`, the inhibition was 8.6%. Next, `N#C/C(=C\c1ccc(Cl)c([N+](=O)[O-])c1)c1ccccn1`: 47.2% (active); `CC(C)c1nc(NCCO)c(C#N)c2c1CCCC2`: 81% (active); `CCOC(=O)c1ccc(NC(=S)N2CCN(CCNC3=CC(=O)CC(C)(C)C3)CC2)cc1`: -30.1%.

As for `CCOC(=O)c1c2c3c(cccc3[nH]c1=O)C(=O)c1ccccc1-2`, the inhibition was -40.2%.

In the case of `CCCC(=O)C1=C(O)C(C(=O)OC)C(C)(C)CC1=Nc1cccc2ccccc12` (configuration not stated), the inhibition was 53.5% (active). In the case of `O=C(Cc1ccc(F)cc1)OCN1C(=O)c2ccccc2C1=O` it was 49.7% (active); in that of `Cc1ccccc1CC(=O)NC1CCCc2ccccc21` (configuration not stated), 58.1%.

On to `CCOC(=O)C1CCN(c2ccc(-c3cccs3)nn2)CC1`, for which the inhibition is -0.9%.

Consider `Cc1ccsc1C(=O)OCc1csc(-c2ccccc2)n1`, for which the inhibition is -65.5%.

As for `NC1=NC(=O)/C(=C/c2cccc(F)c2)S1`, the inhibition is -12%.

For `CCc1ccc2c(c1)C1(NN=C(c3ccc(C)cc3)S1)C(=O)N2` (configuration not stated), the inhibition was 15.2%. For the compound `O=[N+]([O-])c1ccccc1S(=O)(=O)c1ccccc1`, the inhibition was -2.8%. As for `Cc1cc(C(=O)CC#N)c(C)n1-c1c(C)n(C)n(-c2ccccc2)c1=O`, the inhibition is -19.8%.

`COc1ccc(N=C2NN=C(c3ccc4c(c3)OCCO4)CS2)cc1`: the inhibition is -44.7%. Next, `COc1cc(/C=C/C(=O)c2ccc(Cl)s2)cc(OC)c1O`: 76.4% (active); `CCOc1ccc(C2C(C(=O)c3ccco3)=C(O)C(=O)N2CCN2CCOCC2)cc1` (configuration not stated): 8.2%. On to `CCC(=O)Nc1cc2c(C)cc(=O)oc2cc1C`, for which the inhibition was -1.6%. In the case of `CN1/C(=C\C(=O)C[n+]2cccc(Br)c2)C(C)(C)c2ccccc21` it was 30.4%; in that of `O=C(NC(=O)c1ccccc1)Nc1ccccn1`, 64.2% (active). Next, `O=C(NC(=S)NCCc1ccccc1)c1ccco1`: -69.5%; `CC(Sc1nc(N)c(NC(=O)c2ccc(Br)o2)c(=O)[nH]1)C(=O)O` (configuration not stated): -18.7%.

Regarding `CCOC(=O)c1ccc(NC(=O)Cn2cnc3cc(C)c(C)cc32)cc1`, the inhibition is 33% (active).

For the compound `Cc1ccccc1-n1nc2c(c1NC(=O)C(C)C)CS(=O)(=O)C2`, the inhibition was -6.5%. Regarding `CCCCCn1c(C)c2c(OCC)cccc(=O)c2c1C`, the inhibition was -1%. Consider `O=C(O)COc1ccccc1/C=N/NC(=O)c1cc(-c2ccccc2)nc2ccccc12`, for which the inhibition was -11.3%. Next, `CCN1CCN(Cc2ccc(NC(=O)c3ccc(C)c(NC(=O)c4cccc(-c5cn[nH]c(=O)c5)c4)c3)cc2C(F)(F)F)CC1`: 72% (active). In the case of `Cc1[nH][nH]c(=O)c1C(c1c(C)[nH][nH]c1=O)c1cn(Cc2ccc(Cl)c(Cl)c2)c2ccccc12` it was -18.9%; in that of `c1coc(-c2nc(-c3ccncc3)no2)c1`, -24.6%; in that of `O=C1N(c2ccccc2)C[C@@H]2C[C@@H](c3cccc4c3OCO4)N3CCC[C@@]123`, -27.6%. Next, `CCC12CCCN3CCC4(C(=C(C(=O)OC)C1)Nc1ccccc14)C32` (configuration not stated): -7.2%. With `O=C(Cn1nnc(-c2cc(C(F)(F)F)cc(C(F)(F)F)c2)n1)NNC(=S)Nc1ccc(Cl)cc1`, the inhibition is 10.2%. In the case of `O=c1cc(C(F)(F)F)[nH]c(=S)n1-c1ccccc1` it was -3.4%; in that of `CCCCN1C(C)=CC(=C2C(=O)c3ccccc3C2=O)C=C1C`, -16.5%.

As to `Cc1cccc(N2CCCn3c2nc2c3c(=O)n(CCN3CCOCC3)c(=O)n2C)c1`, the inhibition is 17.7%. Regarding `COc1cccc(-c2nn3c(-c4cccc(C)c4)nnc3s2)c1`, the inhibition was -87.2%. Next, `Nc1nonc1C(=O)NCCNC(=O)c1cccc(Cl)c1`: -28.8%; `COc1ccc(C(=O)NCc2nnc(SCC(=O)N3CCOCC3)o2)cc1`: 37.2% (active).
